Out of some 360,000 compounds screened, about 16,000 (4.4%) were called active. Roughly 9% stayed inconclusive and do not appear here. What follows is part of a selection rich in actives, with near analogues and random picks from the rest. Unmarked numbers belong to inactive results. Calls follow the shape of the dose curve; as a rule, active = well fitted inhibition curve with a large enough effect; inconclusive = small, poorly fitted or top-dose-only effect; inactive = no such curve, though single readings can be large or run the other way.
Target: Bromodomain adjacent to zinc finger domain protein 2B (Homo sapiens) (UniProt Q9UIF8)
Sequence (Q9UIF8 whole entry, looked up, the tested form may be a part): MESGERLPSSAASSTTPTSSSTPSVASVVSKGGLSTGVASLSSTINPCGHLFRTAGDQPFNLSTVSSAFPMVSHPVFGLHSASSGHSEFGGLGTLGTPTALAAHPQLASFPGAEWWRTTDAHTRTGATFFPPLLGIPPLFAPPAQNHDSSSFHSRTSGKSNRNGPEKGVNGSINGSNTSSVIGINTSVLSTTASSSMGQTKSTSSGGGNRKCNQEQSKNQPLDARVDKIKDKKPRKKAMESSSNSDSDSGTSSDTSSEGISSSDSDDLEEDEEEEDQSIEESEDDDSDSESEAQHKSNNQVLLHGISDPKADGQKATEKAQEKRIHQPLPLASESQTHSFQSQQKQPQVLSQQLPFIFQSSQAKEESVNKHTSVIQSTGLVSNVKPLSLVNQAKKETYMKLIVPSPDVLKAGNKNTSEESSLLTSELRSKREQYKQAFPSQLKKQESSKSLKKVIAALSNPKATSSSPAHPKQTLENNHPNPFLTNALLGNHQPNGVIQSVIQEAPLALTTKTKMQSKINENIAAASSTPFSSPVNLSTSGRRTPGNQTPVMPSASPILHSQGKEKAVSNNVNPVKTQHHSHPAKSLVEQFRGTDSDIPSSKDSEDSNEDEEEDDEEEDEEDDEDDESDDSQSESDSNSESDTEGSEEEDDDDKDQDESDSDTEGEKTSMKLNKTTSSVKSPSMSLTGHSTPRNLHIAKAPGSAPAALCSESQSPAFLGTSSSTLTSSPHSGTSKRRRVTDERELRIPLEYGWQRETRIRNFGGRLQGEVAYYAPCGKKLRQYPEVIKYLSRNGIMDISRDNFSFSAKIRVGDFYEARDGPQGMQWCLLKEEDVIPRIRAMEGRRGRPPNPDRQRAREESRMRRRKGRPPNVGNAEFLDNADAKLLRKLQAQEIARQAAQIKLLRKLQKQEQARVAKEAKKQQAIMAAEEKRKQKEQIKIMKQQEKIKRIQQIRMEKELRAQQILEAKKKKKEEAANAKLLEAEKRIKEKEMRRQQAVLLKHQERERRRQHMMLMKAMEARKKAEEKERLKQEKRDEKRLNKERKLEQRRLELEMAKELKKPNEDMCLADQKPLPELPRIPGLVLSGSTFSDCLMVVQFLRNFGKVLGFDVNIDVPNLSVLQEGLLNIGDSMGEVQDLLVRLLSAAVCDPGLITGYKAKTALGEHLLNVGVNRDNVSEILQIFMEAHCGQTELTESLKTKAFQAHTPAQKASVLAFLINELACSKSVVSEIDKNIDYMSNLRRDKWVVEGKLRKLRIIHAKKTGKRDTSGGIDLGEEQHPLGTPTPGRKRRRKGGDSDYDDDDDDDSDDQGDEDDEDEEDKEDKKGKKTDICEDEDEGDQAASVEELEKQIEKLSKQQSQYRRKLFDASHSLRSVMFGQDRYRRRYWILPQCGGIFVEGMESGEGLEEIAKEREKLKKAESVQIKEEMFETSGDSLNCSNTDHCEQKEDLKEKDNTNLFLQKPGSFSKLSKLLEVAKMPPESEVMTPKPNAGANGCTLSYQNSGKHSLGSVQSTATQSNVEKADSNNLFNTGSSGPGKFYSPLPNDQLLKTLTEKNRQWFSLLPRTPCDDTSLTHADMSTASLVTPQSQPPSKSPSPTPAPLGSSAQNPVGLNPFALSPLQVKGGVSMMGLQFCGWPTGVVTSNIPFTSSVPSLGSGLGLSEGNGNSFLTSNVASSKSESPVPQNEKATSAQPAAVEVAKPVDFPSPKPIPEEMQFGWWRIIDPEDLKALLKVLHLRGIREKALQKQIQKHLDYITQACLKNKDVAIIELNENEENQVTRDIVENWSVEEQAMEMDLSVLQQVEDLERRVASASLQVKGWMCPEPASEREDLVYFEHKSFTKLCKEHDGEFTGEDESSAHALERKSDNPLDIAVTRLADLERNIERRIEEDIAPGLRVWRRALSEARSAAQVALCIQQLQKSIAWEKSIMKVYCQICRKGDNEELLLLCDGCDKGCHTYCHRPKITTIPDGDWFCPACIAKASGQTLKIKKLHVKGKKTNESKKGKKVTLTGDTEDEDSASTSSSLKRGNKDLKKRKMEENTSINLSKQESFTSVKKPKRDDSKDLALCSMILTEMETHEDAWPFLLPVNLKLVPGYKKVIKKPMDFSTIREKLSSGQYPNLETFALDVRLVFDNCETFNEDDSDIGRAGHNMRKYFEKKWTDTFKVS
Test: qHTS Assay for Inhibitors of BAZ2B; also: nearly all actives have a fitted effect of over 60% in size
Settings: AlphaScreen BAZ2B-H3K14Ac peptide displacement; series mostly up to 114 µM; activity change, negative = inhibition: at the top concentration
Excerpt: BAZ2B (bromodomain adjacent to zinc finger domain, 2B) belongs to a family of ubiquitously expressed bromodomain containing proteins, which biological function has not yet been elucidated. […] The interaction of BAZ2B with ISWI mediated by the BAZ1 motif has recently been described. […] The protocol is based on the AlphaScreen (PerkinElmer) displacement assay developed by NCGC [5], but uses the peptide ligand Biot-H3K14Ac, a high affinity binding partner for BAZ2B, in an AlphaScreen format. Although AlphaScreen has significant advantages with its utility in a variety of epigenetic target assays, the primary screening data provided in this deposition should be used with caution due to the prevalence of screening artifacts. The top compound concentration tested was 110uM in this assay, which increases number of actives and potential artifacts. An AlphaScreen counterscreen is highly recommended to be run against any putative actives to eliminate non-specific artifacts. Alternatively, one can use other AlphaScreen assays in PubChem to filter out promiscuous hits. Eberharter, A. et al. ACF1 improves the effectiveness of nucleosome mobilization by ISWI through PHD-histone contacts. The EMBO journal 23, 4029-4039. 2004. PMID: 15457208 [2] Jones, M.H. et al. A novel family of bromodomain genes. Genomics 63, 40-45. 2000. PMID: 10662543 [3] Yasgar, et al. Compound Management for Quantitative High-Throughput Screening. JALA. 2008 Apr;13(2):79-89. PMID: 18496600 [4] Inglese, et al. Quantitative high-throughput screening: a titration-based approach that efficiently identifies biological activities in large chemical libraries. Proc Natl Acad Sci. 1;103(31):11473-8. 2006. PMID: 16864780 [5] Quinn et al. A chemiluminescence-based method for identification of histone lysine methyltransferase inhibitors. Mol Biosyst 6(5): 782-8. 2010. PMID: 20567762 [6] Baell,Holloway. New substructure filters for removal of pan assay interference compounds (PAINS) from screening libraries and for their exclusion in bioassays. J Med Chem. 53(7):2719-40. 2010. PMID: 20131845 NIH Molecular Libraries Probe Production Network [MLPCN] NIH Chemical Genomics Center [NCGC] Structural Genomics Consortium (SGC) NIH Grant: 5U54 MH084681-02
To each well of a 1,536w plate, 2ul of BAZ2B protein (final 50nM) and 1ul biotinylated histone peptide acetylated at Lys14 [b-H3(5-23)K14Ac] (final 50nM) were added in 1x PBS buffer, pH 7.4, containing 0.01% Tween-20, using a nanoliter dispenser. Formation of a protein-peptide complex proceeded at room temperature for 30 min. A Kalypsys pin-tool was employed to transfer 23 nL of library compound solution in DMSO to each well. Following a 30 min incubation of the protein-peptide complex with compounds at room temperature, a mixture of 40 ug/mL each streptavidin-coated donor and nickel chelate acceptor AlphaScreen beads (final 10 ug/mL) were added in a 1ul dispense for a final volume of 4ul. A brief centrifugation followed (1000rpm, 1 min) and were then incubated protected from the light for 20 min at room temperature. Plates were read on an EnVision multilabel plate reader using the 1,536 plate HTS AlphaScreen aperture (excitation time 80 ms, measurement time 240 ms).
% is scaled to controls: 0 for no effect and ±100 for the full control effect; potency is read from the fitted curve at half-maximal effect.

Row | SMILES | activity change, negative = inhibition | Potency
1 | CCC1CCCCN1S(=O)(=O)c1ccc(NC(=O)c2cc(=O)c3ccccc3o2)cc1 (stereo not drawn) | -2.23% | 
2 | CCc1ccc(S(=O)(=O)Nc2cc3c(C(=O)OCc4ccccc4)c(C)oc3c3ccccc23)cc1 | -21% | 
3 | O=C(CN1C(=O)C2C3C=CC(C3)C2C1=O)NCCc1ccccc1Cl (stereo not drawn) | 4.62% | 
4 | COc1cc(C2C(C#N)=C(N)Oc3n[nH]c(-c4ccccn4)c32)cc(OC)c1OC (stereo not drawn) | -3.91% | 
5 | Cc1ccc(NC(=O)c2ccc(CN3CC(=O)N4CCCCC4C3=O)cc2)c(Cl)c1 (stereo not drawn) | -8.09% | 
6 | COc1ccc(N2CCN(Cc3ccc(Br)s3)CC2)cc1 |  | 17.8 µM (active)
7 | CC1=CC(C)(C)Nc2ccc(OC(=O)C(Cc3ccccc3)N3C(=O)C4CCCCC4C3=O)cc21 (stereo not drawn) | -37.8% | 
8 | COc1ccc(OC)c(CNC(=O)CN2C(=O)CCn3nc(-c4cn(C)c5ccccc45)cc32)c1 | -33.4% | 
9 | O=C(O)c1ccc(-n2nc(-c3ccccc3)c3ccccc3c2=O)cc1 | 2.92% | 
10 | Cc1ccc(COC(=O)CN2C(=O)NC3(CCCC3)C2=O)cc1 | 10.3% | 
11 | CC(=O)c1sc(NC(=O)C2=NN(c3ccccc3)C(=O)CC2)nc1C |  | 70.8 µM (active)
12 | COc1ccc(S(=O)(=O)n2nc(C)c(S(=O)(=O)N3CCCCCC3)c2C)cc1 | -5.25% | 
13 | Cc1ccc(-c2nc3ccccn3c2Nc2c(C)cccc2C)o1 |  | 28.2 µM (active)
14 | CCOc1ccc(N(C)Cc2cc(=O)oc3ccc(OC)cc23)cc1 |  | 22.4 µM (active)
15 | Cn1nnc2c(N3CCN(c4ccccc4)CC3)ncnc21 | -20.7% | 
16 | C[C@H](NC(=O)c1ccccc1)C(=O)OCC(=O)c1c[nH]c2ccccc12 | 3.43% | 
17 | Cc1ccc(S(=O)(=O)N(Cc2nc(-c3ccc(Cl)cc3)no2)C2CCCCC2)cc1 | -2.47% | 
18 | N#Cc1ccc(CSc2ncccn2)cc1 | -21.7% | 
19 | Cc1ccc(-c2ccnc3[nH]n(-c4ccccc4)c(=O)c23)cc1 | -32.1% | 
20 | O=C(/C=C/c1ccccc1)N1CCN(Cc2cc(=O)n3nc(-c4ccccc4F)sc3n2)CC1 | 3.61% | 
21 | Cc1cc(OCCCN2CCN(Cc3ccccc3)CC2)ccc1[N+](=O)[O-] |  | 17.8 µM (active)
22 | O=C(Nc1cccc2cccnc12)c1cccc(N2C(=O)CCC2=O)c1 | 2.18% | 
23 | CCc1nn(CC(=O)N2CCN(c3ccc(Cl)cc3)CC2)c(=O)c2cc3occc3n12 | -29.9% | 
24 | CC(=O)NCc1ccc(-c2csc(NC(=O)CCCc3nc4ccccc4c(=O)[nH]3)n2)cc1 |  | inactive

Row | SMILES | activity change, negative = inhibition | Potency
25 | Cc1ccc(Cl)cc1NC(=O)CSc1nc2ccccc2nc1Cc1ccccc1 | 3.46% | 
26 | O=C(CN1C(=O)COc2ccc(S(=O)(=O)N3CCOCC3)cc21)N1CCN(c2cccc(Cl)c2)CC1 | -21.7% | 
27 | C/C(CC(=O)Nc1ccc(N(C)C)cc1)=N\NC(=O)c1ccccc1F | -37.1% | 
28 | C/C(=N\NC(=O)Cc1ccc(Cl)cc1)c1ccccn1 |  | 44.7 µM (active)
29 | CC(C)(C)c1ccc(Oc2ccc(N)cc2)cc1 |  | 39.8 µM (active)
30 | O=C(CNCCC1=CCCCC1)Nc1ccccc1N1CCCCCC1 |  | 56.2 µM (active)
31 | CCOC(=O)C1CCN(S(=O)(=O)c2cc(F)ccc2OC)CC1 | -4.46% | 
32 | CC(=O)c1c(C)[nH]c(=S)c(C#N)c1-c1ccc(F)cc1 |  | 79.4 µM (active)
33 | COc1ccc(NC(=O)CSc2nc3ccccc3n2CC(=O)N2CCCCC2C)cc1 (stereo not drawn) | -14.8% | 
34 | COc1ccc(CCNc2nc(-c3ccc(F)cc3)cc(C(F)(F)F)n2)cc1OC | 22.9% | 
35 | O=S(=O)(c1ccccc1)c1nc(-c2ccccc2F)oc1NCc1cccnc1 | -33.6% | 
36 | COc1ccc(-c2nc3scc(CCNS(=O)(=O)c4cc(F)ccc4OC)n3n2)cc1OC | -14.6% | 
37 | CCC1=C/C(=C\c2ccc3c(c2)OCO3)C(=O)S1 |  | 44.7 µM (active)
38 | CCCNC(=O)c1ccc2c(c1)ncn2-c1ccc(C)cc1C | -0.425% | 
39 | COc1cc(OC)c(C(=O)Nc2ccccc2-c2ccccc2)cc1OC | -25.7% | 
40 | COc1ccc(NC(=O)CCNS(=O)(=O)c2ccc3c(c2)CCCC(=O)N3)cc1Cl | -0.24% [at 57.1 µM] | 
41 | COc1ccc(C(=O)CSc2c(C(C)C)cnc3c2c(=O)n(C)c(=O)n3C)cc1 | -7.25% | 
42 | COc1cc(CN(CC2CCCO2)C(=O)c2ccccc2F)cc(OC)c1OC (stereo not drawn) | -0.58% | 
43 | O=C(Nc1ccc2nc(SCCOc3ccccc3)sc2c1)c1ccco1 | -14.9% | 
44 | Cc1ccccc1NC(=O)CN1C(=O)N/C(=C\c2cccn2-c2cccc(C(=O)O)c2)C1=O |  | 20 µM (active)
45 | COc1ccc(CCNc2ncnc3c2cnn3-c2ccc(C)cc2)cc1 | 0.308% | 
46 | Cc1cccc(C(=O)Nc2ccccc2N2CCN(c3ccc(F)cc3)CC2)c1 | -8.8% | 
47 | O=C(Nc1ccc(C(=O)O)c(O)c1)c1ccccc1 | -17.5% | 
48 | CN1OC(COC(=O)c2ccc(Cl)cc2)CC1c1ccccc1 (stereo not drawn) | 58.4% | 

From PubChem BioAssay AID504333 (National Center for Advancing Translational Sciences (NCATS), 2011)
